Compounds with a hit are over-represented: about 1.6% of the library has one in this group of screens.
Sa RN4220 lethal – kills Staphylococcus aureus RN4220; S. aureus RN4220 growth, OD600, 16 h; inhibition, % (concentration not given with the values); 330,000 compounds, 0.33% hits; AID 1259311; in the data active = inhibition above about 85%
RecA intein inh – inhibitors of M. tuberculosis RecA intein splicing. P9WHJ3. cell-free RecA intein splicing, fluorescence. inhibition, % (no concentration beside the values). 290,000 compounds, 0.75% hits. AID 2221; in the data active = inhibition above about 30%
Target sequence (P9WHJ3 whole entry, looked up): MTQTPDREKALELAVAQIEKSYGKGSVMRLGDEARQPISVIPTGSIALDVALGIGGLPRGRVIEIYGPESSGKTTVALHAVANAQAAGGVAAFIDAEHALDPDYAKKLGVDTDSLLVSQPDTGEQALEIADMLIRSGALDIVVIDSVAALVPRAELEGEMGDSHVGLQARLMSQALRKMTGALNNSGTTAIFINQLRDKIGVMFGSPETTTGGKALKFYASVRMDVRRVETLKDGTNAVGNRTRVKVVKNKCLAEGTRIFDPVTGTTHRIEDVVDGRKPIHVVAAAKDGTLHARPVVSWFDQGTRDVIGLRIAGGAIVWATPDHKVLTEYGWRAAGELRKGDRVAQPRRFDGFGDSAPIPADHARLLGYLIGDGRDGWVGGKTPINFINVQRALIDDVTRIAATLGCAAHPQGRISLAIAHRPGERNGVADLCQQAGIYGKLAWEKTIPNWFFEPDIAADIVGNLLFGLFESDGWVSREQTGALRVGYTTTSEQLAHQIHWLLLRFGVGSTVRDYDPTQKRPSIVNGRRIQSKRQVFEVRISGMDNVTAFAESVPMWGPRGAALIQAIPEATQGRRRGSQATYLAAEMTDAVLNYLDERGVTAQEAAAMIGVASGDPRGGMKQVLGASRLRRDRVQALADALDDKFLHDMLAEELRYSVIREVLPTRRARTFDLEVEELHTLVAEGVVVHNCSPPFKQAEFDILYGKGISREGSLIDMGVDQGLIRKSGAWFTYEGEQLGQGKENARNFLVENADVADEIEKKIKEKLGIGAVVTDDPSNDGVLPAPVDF
CCHF vOTU inh – CCHFV vOTU protease inhibition; Pep-AMC fluorescence; inhibition, % at 11.5 µM; 370,000 compounds, 0.55% hits; in the data active = inhibition above about 30%
BJeLR viability – kills HRASV12-expressing BJeLR cells. AID 1554. BJeLR (HRASV12) viability, CellTiter-Glo ATP luminescence, 48 h. 300,000 compounds, 0.17% hits. inhibition, % (concentration not given with the values); in the data active = inhibition above about 50%
ugtP null kill – kills S. aureus RN4220 lacking UgtP; growth inhibition, % (test concentration not listed); S. aureus RN4220 ugtP deletion, OD600 growth, 16 h; AID 1259309; 330,000 compounds, 0.54% hits; in the data active = growth inhibition above about 68%
Mtb hypoxia inh – reduces hypoxia-regulated biosensor signal in M. tuberculosis | M. tuberculosis hypoxia-regulated fluorescent reporter, fluorescence | AID 1159583 | fluorescence inhibition, % (concentration not given with the values) | 300,000 compounds, 0.1% hits; in the data active = fluorescence inhibition mostly above about 23%, no sharp cut-off; inactive = mostly below about 17%
Hits are given with their value; . = inactive; / = not tested or not shown.

SMILES	Sa RN4220 lethal	RecA intein inh	CCHF vOTU inh	BJeLR viability	ugtP null kill	Mtb hypoxia inh
CC(=O)n1cc(C2C=C(C(=O)N3CCOCC3)OC(OCc3ccc(CO)cc3)C2)c2ccccc21 (configuration not stated)	.	/	/	/	.	.
CC(C)(C)c1ccc(C(=O)c2c[nH]c(C(=O)NCc3cccnc3)c2)cc1	.	.	.	.	.	.
O=C(NCc1ccccc1)C1=CC(C2CC2)CC(OCCCCO)O1 (configuration not stated)	.	/	/	/	.	.
O=Cc1cc2ccccc2nc1SCc1ccc(Cl)cc1	.	.	.	63	.	/
O=c1cc(O)c(-c2ccc(Cl)cc2)c(Cl)[nH]1	.	.	.	.	.	.
CCOC(=O)C1C2COc3ccc(Cl)cc3C2N2C(=O)c3cc(Br)ccc3NC(=O)[C@@]12C (some centres not stated)	.	/	/	/	.	.
CCC1(O)C(=O)OCc2c1cc1n(c2=O)Cc2cc3cc(O)ccc3nc2-1 (configuration not stated)	/	/	.	/	/	/
Cc1cc(C)cc(N=c2c([N+](=O)[O-])nn(-c3cccc(Cl)c3)n2O)c1	88	.	.	.	.	.
COc1cc(C2c3cc4c(cc3C(OC3OC5COC(c6cccs6)OC5C(O)C3O)C3COC(=O)C23)OCO4)cc(OC)c1O (configuration not stated)	/	.	.	73	/	/
CCOC(=O)C1=CCC2c3c(c4ccccc4n3C)C(=O)C1N2Cc1ccccc1 (configuration not stated)	.	/	/	/	.	.
Cc1ccc(C(=O)NNC(=S)NC(=O)COc2ccccc2)cc1	88	.	.	.	92	.
O=C(NN=Cc1ccc([N+](=O)[O-])o1)c1cn(-c2ccccc2)nc1-c1ccccc1	100	/	/	/	99	.
CCn1cc(C(=O)NCc2ccco2)c(=O)c2cc(F)c(N3CCN(C(=O)c4ccco4)CC3)cc21	.	.	.	.	.	/
Oc1ccccc1N=N/C(=N/Nc1ccccc1O)c1ccccc1	/	.	.	.	/	/
CC1CN=C(N(C)C)N1CCC1CCCC1 (configuration not stated)	.	/	/	/	.	.
C/C(C=NNC(=O)CSc1nc(C)cc(C)n1)=C/c1ccccc1	.	/	/	/	.	.
Nc1nc(N)c2cc(Sc3ccc4ccccc4c3)ccc2n1	99.5	.	.	60.2	99.4	.
Nc1nc(NC(=O)c2ccccc2)nn1-c1ccccc1	.	.	.	.	.	.
COc1cc([C@@H]2c3cc4c(cc3[C@@H](O[C@@H]3O[C@@H]5CO[C@@H](C)O[C@H]5[C@H](O)[C@H]3O)[C@H]3COC(=O)[C@H]23)OCO4)cc(OC)c1O	/	.	.	.	/	/
Oc1c(Cl)cc(Cl)cc1C=Nc1ccccc1N1CCCC1	/	.	/	.	/	/
CCOC(=O)C1C2COc3ccc(Cl)cc3C2N2C(=O)c3ccccc3NC(=O)[C@@]12C (some centres not stated)	.	/	/	/	.	.
FC(F)(F)c1ccc(C2C3CN(Cc4ccc(-c5ccccc5)cc4)C(c4ccccc4)C34CC2(c2ccccc2)C4)cc1 (configuration not stated)	.	/	/	/	.	.
CCSc1nc(-c2ccccc2)nc2c1CCCC2	.	.	.	.	88	.
Cc1ccc(CSc2ncnc3c2cnn3Cc2ccccc2)cc1C	.	.	.	.	93	.
CN(C)CCCNC(=O)c1ccc(-c2nc(-c3ccc(Cl)cc3)cs2)cc1	.	.	.	.	84	.
SMILES	Sa RN4220 lethal	RecA intein inh	CCHF vOTU inh	BJeLR viability	ugtP null kill	Mtb hypoxia inh
CCN1CC2C3C(=O)N(Cc4ccccc4)C(=O)C3[C@](CC)(C1=O)N2C(=O)c1ccc(F)cc1 (some centres not stated)	.	/	/	/	.	.
CCn1cc(C(=O)O)c(=O)c2cc(F)c(N3CCN(C)CC3)cc21	99	.	.	.	100	/
CCN(CC)c1ccc(C=NNc2nc3ccccc3[nH]2)cc1	97.3	/	/	/	98.8	.
O=C(CSc1nnc(-c2ccccc2)c(-c2ccccc2)n1)Nc1ccc(Br)cn1	.	.	.	.	88	.
O=C1CN(/N=C/c2ccc([N+](=O)[O-])o2)C(=O)N1	/	.	.	.	/	/
COC(=O)c1c(NC(=O)c2ccc(C)c(S(=O)(=O)Nc3ccccc3C)c2)sc2c1CCCC2	.	.	.	.	.	.
CC(C(N)C(=O)NC(C(=O)O)C1OC(n2ccc(=O)[nH]c2=O)C(O)C1O)C(O)c1ccc(O)cn1 (configuration not stated)	.	/	/	/	.	.
CCOC(=O)c1ccc(NC(=O)c2nc(S(=O)(=O)Cc3ccccc3)ncc2Cl)cc1	/	.	.	.	/	/
COC(=O)C1=C(c2ccc(Cl)c(C(F)(F)F)c2)CC2CCC1N2C(=O)NCCOc1ccc(OC)cc1 (configuration not stated)	.	/	/	/	.	.
COC1CC(OC2CCC3(C)C(CCC4C3CCC3(C)C(C5=CC(=O)OC5)C(OC(C)=O)CC43O)C2)OC(C)C1OC1OC(COC2OC(CO)C(O)C(O)C2O)C(O)C(O)C1O (configuration not stated)	/	.	/	51	/	/
Cc1ccc(S(=O)(=O)N2C(c3ccc(Cl)cc3)CC=C(C(=O)O)C2c2cccc(Cl)c2)cc1 (configuration not stated)	.	/	/	/	.	.
Cc1ccc(NC2=C(Cl)C(=O)c3ccccc3C2=O)cc1	.	.	.	.	.	.
Cc1ccc(NC(=O)COC(=O)c2ccc([N+](=O)[O-])s2)c(C)c1	.	.	.	.	.	.
CC(=O)N1CCc2c(sc(NC(=O)c3ccc([N+](=O)[O-])o3)c2C(N)=O)C1	/	/	47	/	/	/
CCOC1OC(C(=O)NCc2ccccc2)=CC(C)C1CCCO (configuration not stated)	.	/	/	/	.	.
CCCCCCCCCCCCCCCCn1cc[n+](CC(C)=O)c1	100	/	/	/	101	.
CCOC(=O)c1c(NC(=O)/C=C\C(=O)O)sc(C)c1-c1ccccc1	/	56.3	.	.	/	/
O=C(NN=Cc1ccc([N+](=O)[O-])o1)c1cn(-c2ccccc2)nc1-c1ccc(F)cc1	.	/	/	/	98	.
Cc1cc(C(=O)NN=Cc2sc(N3CCOCC3)nc2-c2ccccc2)c(C)o1	94	/	/	/	95	.
CCC(C)n1c(=O)c(C(=O)Nc2ccccc2S(N)(=O)=O)c(O)c2ccccc21 (configuration not stated)	103.4	.	.	.	.	/
COc1cc(C=NNC(=O)c2cc(-c3c(C)nn(-c4ccccc4)c3C)n[nH]2)ccc1O	.	/	/	/	95	/
C#CCOCCOCCOCCNc1nc(N2CCN(C(=O)C(C(C)O)n3cc(C(N)CCCCN)nn3)CC2)nc(N2CCN(C(=O)C(C(C)O)n3cc(C(N)CCCCN)nn3)CC2)n1 (configuration not stated)	.	/	/	/	.	.
